Source: PubChem BioAssay (several laboratories)
PAX8 reporter: lowers PAX8-driven luciferase in RMG-I cells; inhibition, % at 12.6 µM; actives 1.2% (n = 360,000); RMG-I TPO-luciferase reporter, SteadyGlo, 24 h; AID 652154;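 active means mean replicate inhibition at least 60% with every replicate also reaching 60%; inconclusive means only one of the two criteria is met; inactive means mean below 60% and not all replicates reaching 60%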;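 further: luciferase light reporting Pax8 driven TPO promoter activity; plate controls were median of neutral control wells for no effect and mitoxantrone controls for full effect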
EWS-Fli inh: EWS/Fli transcriptional activity inhibition; A673 NR0B1-luciferase reporter, viability-normalised; AID 651661; actives 0.67% (n = 350,000); inhibition, % at 12.6 µM;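 active means mean inhibition of at least 50% after viability correction, with every replicate also passing that limit; inconclusive means mean reaches 50% but only one of two replicates passes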;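 further: firefly luciferase signal divided by Alamar Blue viability fluorescence both relative to DMSO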
TWEAK-Fn14 inh: inhibitors of TWEAK-Fn14 interaction signaling | TWEAK-stimulated Fn14 reporter cells, luciferase luminescence, 8 h | inhibition, % at 10 µM | actives 2% (n = 360,000) | AID 1159606; in the data active means inhibition above about 50%
LGR2 inh: blocks bursicon-induced cAMP signaling via Drosophila LGR2; HEK293 LGR2, CRE-luciferase, bursicon-stimulated, 4 h; inhibition, % at 9.99 µM; actives 0.35% (n = 380,000); AID 720647;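 active means drop in luminescence signal, shown as inhibition above about 50% in the replicate tests, limit read from the data, passing the limit was not always enough; inconclusive means probably only some replicates passing the limit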;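 further: agonist challenge used bursicon conditioned medium at about half maximal strength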
TROY NFkB inh: inhibitors of TROY-dependent NF-kB signaling; inhibition, % at 10 µM; Q293 LMP1-TROYcd NF-kB luciferase reporter, 4 h; actives 0.98% (n = 360,000);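 active means compounds whose plate-normalised and pattern-corrected inhibition of the luciferase reporter signal at the single screening dose is 50% or more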
EBV LMP1 NFkB: reduces LMP1-driven NF-kappaB luciferase signal. AID 504558. inhibition, % at 12.5 µM. actives 0.69% (n = 350,000). LMP1-induced NF-kappaB luciferase reporter cells, luminescence; in the data active means inhibition above about 41%; inconclusive means no clear call, values can overlap the other calls;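 further: 0% = neutral control wells and 100% = reference inhibitor control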
* hit, by the source's call; ? = inconclusive; . = not tested or not shown. Compounds with a hit are over-represented: about 3.1% of the library has one in this group of screens.

SMILES	PAX8 reporter	EWS-Fli inh	TWEAK-Fn14 inh	LGR2 inh	TROY NFkB inh	EBV LMP1 NFkB
Cc1ccc(CC2S/C(=C(/C#N)C(=O)NCc3ccco3)N(c3ccccc3)C2=O)cc1 (stereo unspecified)	.	.	35.3	.	-8.6	4.1
COC(=O)C1=C(C)N(Cc2ccc(C(F)(F)F)cc2)C(=NCc2ccc(C(F)(F)F)cc2)NC1c1ccccc1 (stereo unspecified)	40.3	39.5	.	-3.5	.	.
CC(=O)NC(CC(=O)Nc1ccc2c(c1)OCCO2)c1ccccc1 (stereo unspecified)	-10.5	-58.7	-0.8	-11.6	-12.5	-4.9
COc1cccc(N2CCN(C(=O)c3ccc(CS(=O)c4ccc(Cl)cc4)o3)CC2)c1 (stereo unspecified)	38.1	56.1*	-0.8	-19.7	13.6	-1.7
CCOC(=O)N1CCN(C(=O)/C(=C/c2cccc3ccccc23)NC(=O)c2ccc(OC)cc2)CC1	.	-9.4	19.3	-19.7	56.0*	-10.2
C[C@H](CO)N1C[C@H](C)[C@@H](CN(C)Cc2ccc(Cl)c(Cl)c2)OCc2cn(nn2)CCCC1=O	2.1	3.6	.	9.5	.	.
COc1ccc(C(=O)C(CN2CCCC2)c2ccccc2)cc1 (stereo unspecified)	.	.	36.3	.	-34.5	-31.1
COc1cccc(N2CCN(C(=O)c3ccc(CS(=O)c4ccc(C)cc4)o3)CC2)c1 (stereo unspecified)	66.2*	48.5	-2.8	-5.7	-4.4	11.6
O=C(OCc1cccc(C(F)(F)F)c1)c1cc([N+](=O)[O-])ccc1N1CCOCC1	8.6	9.8	-16.4	2.5	-7.0	7.4
Fc1ccccc1-c1nc(NC2CCCC2)c2ccccc2n1	2.5	21.5	36.0	-5.2	11.7	-3.0
C#CC[N+](C)(C)CCCCCCCCCC	19.8	6.4	22.7	.	8.6	13.7
Cc1cc(/C=C2\SC(=O)N(C)C2=O)c(C)n1-c1ccc(O)cc1	-29.5	16.9	87.1*	42.4	17.7	-75.4
C[C@H]1CN([C@@H](C)CO)C(=O)c2cccc(NC(=O)Nc3cccc4ccccc34)c2O[C@H]1CN(C)CC1CC1	89.6*	-2.8	.	12.3	.	.
O=C(Nc1ccc2snnc2c1)N1CCOCC1	.	.	-0.9	.	-9.7	5.1
C#Cc1cccc(Nc2nc(NCc3ccccc3OC)nc3ccsc23)c1	30.2	1.8	74.0*	17.6	39.9	.
CC1CCC2(CC1)NC(=O)N(CC(=O)NC(=O)Nc1ccc3c(c1)OCCO3)C2=O (stereo unspecified)	1.6	-9.6	50.0*	-7.7	30.9	-10.5
COc1cc(C=C2CN(C)C(=O)C2=O)ccc1O	-11.4	9.0	1.6	4.3	-3.1	-7.6
Cc1ccc(S(=O)(=O)Nc2ccc3c(c2)CC(=O)N([C@@H](C)CO)C[C@@H](C)[C@@H](CN(C)Cc2ccc(C(F)(F)F)cc2)O3)cc1	62.0*	23.5	.	1.2	.	.
O=C(C[C@@H]1CC[C@H](NC(=O)Cc2ccccn2)[C@H](CO)O1)NCCc1ccccc1	.	6.6	.	22.8	.	.
Cc1nn(-c2ccccc2)c(Cl)c1C(=O)NCCCCNC(=O)c1c(C)nn(-c2ccccc2)c1Cl	.	.	6.8	.	10.0	60.6*
CS(=O)(=O)Nc1ccc(S(=O)(=O)N2CCCC2)cc1	2.6	3.0	13.3	-3.2	1.2	-6.6
Cc1ccsc1CN(C)c1ncnc2ccc(-c3ccoc3)cc12	-2.7	0.4	68.3*	6.9	29.6	.
CN=C1S/C(=C\c2cc(C)n(-c3ccccc3F)c2C)C(=O)N1C	.	.	82.0*	34.8	79.7*	0.7
CNC[C@H]1Oc2ccc(NC(=O)Nc3ccc4c(c3)OCO4)cc2CC(=O)N([C@@H](C)CO)C[C@@H]1C	-7.7	-4.0	.	-9.7	.	.
COc1ccc(NC(=O)Nc2ccc3c(c2)C(=O)N([C@H](C)CO)C[C@@H](C)[C@H](CN(C)CC2CCCCC2)O3)cc1	-4.7	0.2	.	2.4	.	.
SMILES	PAX8 reporter	EWS-Fli inh	TWEAK-Fn14 inh	LGR2 inh	TROY NFkB inh	EBV LMP1 NFkB
COc1cccc2sc(Nc3nc(-c4ccccn4)cs3)nc12	.	.	103.9*	.	-21.6	46.1*
C[C@@H]1CN([C@@H](C)CO)C(=O)c2cc(-c3ccc(C#N)cc3)cnc2O[C@H]1CN(C)Cc1ccccn1	.	-4.3	.	0.3	.	.
CC(C)C[C@@H](CO)N(Cc1ccccc1)S(=O)(=O)N(Cc1ccccc1)[C@@H](CO)CC(C)C	.	.	15.8	.	52.8*	-8.9
C[C@@H]1CN([C@H](C)CO)C(=O)c2cc(C3=CCCCC3)cnc2O[C@H]1CN(C)Cc1ccccn1	.	4.5	.	-6.0	.	.
O=C(Nc1cccc(F)c1)N1CC(=O)N2[C@@H](CO)[C@H](c3ccc(-c4ccccc4)cc3)[C@@H]2C1	5.7	1.5	.	3.4	.	.
O=C(CCCN1C(=O)/C(=C/c2cccc(Br)c2)SC1=S)Nc1cccnc1	94.1*	-19.0	30.6	17.1	4.8	7.6
C[C@H]1CN([C@@H](C)CO)C(=O)Cc2cc(NC(=O)Cc3ccccc3)ccc2O[C@H]1CN(C)C(=O)Nc1ccc2c(c1)OCO2	-6.9	-7.0	.	-3.9	.	.
CC(C)NC(=O)Nc1ccc2c(c1)C(=O)N([C@@H](C)CO)C[C@@H](C)[C@@H](CN(C)C)OCCCC[C@@H](C)O2	-7.2	.	.	-11.8	.	.
Cc1nc(NC(=O)c2ccc([N+](=O)[O-])cc2Cl)sc1C(=O)N(C)C	13.0	.	12.1	-3.2	6.1	-6.1
Cc1ccc(/C=N/NC(=O)c2n[nH]c3c2CCCC3)cc1	?	39.6	-9.1	-21.3	-17.6	.
COc1ccccc1C=NN=C(NN=Cc1ccccc1OC)NN=Cc1ccccc1OC	26.2	4.2	100.6*	45.5	55.7*	37.2
OC[C@@H]1CN(Cc2ccc(-c3ccccc3)cc2)C[C@H](n2cnc3c(NC4CCC4)ncnc32)O1	31.9	10.7	59.0*	9.2	36.1	.
CCCCCCCCCS(=O)(=O)N/N=C/c1cccc([N+](=O)[O-])c1	.	.	17.7	-13.6	50.6*	-4.1
Cc1cccc(N2CCN(C(=O)c3ccc4[nH]c(C)c(C)c4c3)CC2)c1C	28.5	54.1*	5.6	-9.6	26.7	20.7
N#Cc1ccc(-c2ccc([C@@H]3[C@@H]4CN(S(=O)(=O)c5ccc(-c6ccccc6)cc5)C[C@H]3N4)cc2)cc1	75.4*	7.4	.	8.4	.	.
CCc1ccc(-c2cn(-c3nc(C)cc(C)n3)c(=N)o2)cc1	.	.	90.9*	.	-0.7	12.3
O=C(Nc1ccc(-c2nc3cccnc3s2)cc1)c1ccco1	-151.3	-33.7	57.8*	31.1	-19.9	-4.4
CN(C)/C=N/S(=O)(=O)c1cccn1-c1ncc(C(F)(F)F)cc1Cl	-17.1	-3.7	-9.5	-1.3	0.3	0.3
COc1ccc(C2=CSC3=NCCN23)cc1F	.	.	-6.0	.	54.1*	1.6
